# FLuc modulator: qHTS profiling assay for firefly luciferase inhibitor/activator using purifed enzyme and Km concentrations of substrates (counterscreen for miR-21 project). Luciferin 4-monooxygenase (Photinus pyralis), P08659. purified FLuc, Km substrates, luminescence inhibition. Potency, µM (titrated, usually from 57.5 µM), inactives show at the top dose activity change, negative = inhibition, most hits filed as inhibitors. 360,000 tested, 6.9% active. AID 588342, 2011;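 note: plate controls were vehicle for no effect and reference inhibitor for full effect; nearly all actives have a fitted effect of over 55% in size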
# Target sequence (P08659 whole entry, looked up): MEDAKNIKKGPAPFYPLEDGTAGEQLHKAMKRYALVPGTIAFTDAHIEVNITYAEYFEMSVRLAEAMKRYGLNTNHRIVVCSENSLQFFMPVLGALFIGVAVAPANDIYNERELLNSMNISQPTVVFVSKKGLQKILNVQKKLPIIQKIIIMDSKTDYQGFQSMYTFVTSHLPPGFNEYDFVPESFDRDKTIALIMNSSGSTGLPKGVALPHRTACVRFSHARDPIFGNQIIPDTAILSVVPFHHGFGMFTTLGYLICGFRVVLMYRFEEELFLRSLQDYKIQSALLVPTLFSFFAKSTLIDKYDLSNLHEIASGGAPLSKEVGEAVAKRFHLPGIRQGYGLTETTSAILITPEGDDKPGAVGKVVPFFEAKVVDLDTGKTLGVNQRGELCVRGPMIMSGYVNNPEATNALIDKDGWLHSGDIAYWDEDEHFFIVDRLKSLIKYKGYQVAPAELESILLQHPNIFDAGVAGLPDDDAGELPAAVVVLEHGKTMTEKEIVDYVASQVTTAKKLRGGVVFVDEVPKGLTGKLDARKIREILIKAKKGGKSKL
#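 Purified P. pyralis luciferase, 10 nM final, with Km-level 10 uM D-luciferin and 10 uM ATP in 50 mM Tris acetate pH 7.5, 10 mM Mg acetate, 0.01% Tween-20, 0.05% BSA; 6-point qHTS titration about 60 µM downward; luminescence read.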
# ELG1 genotox: qHTS screen for small molecules that induce genotoxicity in human embryonic kidney (HEK293T) cells expressing luciferase-tagged ELG1; HEK293T ELG1-luciferase reporter, luminescence, 16 h; Potency, µM (doses to about 46 µM), for inactives: at the top dose activity change, positive = activation, usual class: activators; 330,000 tested, 1.3% active; AID 504466, 2011; note: % of control where 0% means no effect; nearly all actives have a fitted effect of over 60% in size
#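 Quantitative HTS format in 1536-well plates. HEK293T ELG1-luciferase reporter cells receive test compound and are incubated 16 hr at 37 °C, 5% CO2; ONE-Glo added, 30 min room temperature, then luminescence read.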
# Rab9 promoter act: qHTS Assay for Rab9 Promoter Activators; 320,000 tested, 2.8% active; Potency, µM (highest dose often 9.22 µM), inactives show at the highest dose activation, negative = inhibition, usual class: activators; Huh7 Rab9 promoter-luciferase reporter, luminescence, 24 h; AID 485297, 2010; note: % of control where 0% means no effect; nearly all actives have a fitted effect of over 60% in size
#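 Huh7 reporter line, Rab9 promoter upstream of luciferase. Compound exposure 24 h at 37 °C in reduced-serum medium with 10% FBS. Read-out: luminescence.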
# NPC1 prom act: qHTS Assay for NPC1 Promoter Activators | Huh7 NPC1 promoter luciferase reporter, 24 h | Potency, µM (titrated, usually from 9.22 µM), for inactives: at the highest dose activation, most hits filed as activators | 320,000 tested, 2.4% active; note: % of control where 0% means no effect; nearly all actives have a fitted effect of over 60% in size
#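 Stable NPC1-promoter luciferase Huh7 line; cpd (DMSO) 24 h, 37 °C, 5% CO2; Amplite luciferase reagent 10 min RT; luminescence readout. qHTS format.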
# ELG1 DNA repair: qHTS screen for small molecules that inhibit ELG1-dependent DNA repair in human embryonic kidney (HEK293T) cells expressing luciferase-tagged ELG1 | HEK293T ELG1-luciferase reporter, luminescence, 16 h; DNA damage induced by 5-fluorouridine | Potency, µM (top dose mostly 46.1 µM), without a hit: at the top dose activity change, negative = inhibition, actives largely listed as inhibitors | 330,000 tested, 2.3% active | AID 504467, 2011; note: % is set by controls: 0 for no effect and ±100 for the full control effect; nearly all actives have a fitted effect of over 55% in size
#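 HEK293T cells expressing luciferase-tagged ELG1 (2,000/well) received 5-Fluorouridine plus compound or DMSO for 16 hr at 37 °C. Luciferase was read by ONE-Glo luminescence after 30 min at room temperature.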
# SMN2 splice up: qHTS Assay for Enhancers of SMN2 Splice Variant Expression; HEK293 SMN2-luciferase splicing reporter, luminescence, 30-36 h; AID 1458, 2008; Potency, µM (top dose mostly 46.1 µM), inactives show at the top dose activity change, positive = activation, hits mostly activators; 210,000 tested, 2.8% active; note: % of control where 0% means no effect; nearly all actives have a fitted effect of over 55% in size
#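 HEK293 cells carry an SMN2 minigene-luciferase reporter in which exon 7 inclusion puts luciferase in frame. Cells were seeded at 2000 cells/well, attached for 10-12 hours, then exposed to compounds for 30-36 hours at 37C before ONE-Glo luminescence.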
# ELG1 Luc conf: HTS assay for small molecules that inhibit ELG1-dependent DNA repair in human embryonic kidney (HEK293T) cells expressing luciferase-tagged ELG1: Hit Confirmation; AID 624248, 2012; Potency, µM (doses to about 46.1 µM), without a hit: at the top dose activity change, negative = inhibition, usual class: inhibitors; shares compounds with ELG1 DNA repair; 670 tested, 68% active; HEK293T ELG1-luciferase levels, luminescence; cells co-treated with 5-fluorouridine; note: % is set by controls: 0 for no effect and ±100 for the full control effect; nearly all actives have a fitted effect of over 55% in size
# ELG1 MMS Luc: inhibits ELG1-dependent repair under MMS stimulation in HEK293T cells; HEK293T luciferase-tagged ELG1 level, MMS stimulated; Potency, µM (highest dose often 46.1 µM), for inactives: at the top dose activity change, negative = inhibition, actives largely listed as inhibitors; 670 tested, 53% active; shares compounds with ELG1 DNA repair; note: % is set by controls: 0 for no effect and ±100 for the full control effect; nearly all actives have a fitted effect of over 60% in size
# ELG1 5-FU: qHTS screen for small molecules that inhibit ELG1-dependent DNA repair: Hit Confirmation with 5FU Viability; cell viability with 5-FU, ELG1-dependent repair; 670 tested, under 10 active; Potency, µM (series often up to 46.1 µM), without a hit: top-dose activity change, negative = viability loss, usual class: cytotoxic; shares compounds with ELG1 DNA repair; AID 624250, 2012;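 note: ELG1-luc HEK293T cells cotreated with 5-fluorouridine at 10 µM final; viability measured 16 h after compound addition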
# ELG1 MMS viab: qHTS screen for small molecules that inhibit ELG1-dependent DNA repair: Hit Confirmation with MMS Viability; Cell viability with MMS, ELG1-dependent DNA repair; 670 tested, 33% active; shares compounds with ELG1 DNA repair; Potency, µM (highest dose often 46.1 µM), for the others: at the highest dose activity change, negative = viability loss, hits mostly cytotoxic;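 note: ELG1-luc HEK293T cells co-treated with 10 µM MMS; viability read 16 h after compound addition; % is set by controls: 0 for no effect and ±100 for the full control effect; nearly all actives have a fitted effect of over 60% in size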
# ELG1 unstim viab: qHTS screen for small molecules that inhibit ELG1-dependent DNA repair: Hit Confirmation with Unstimulated Viability Assay; shares compounds with ELG1 DNA repair; cell viability counter-screen, unstimulated, luminescence; Potency, µM (doses to about 45.9 µM), for the others: top-dose activity change, negative = loss of viability, usual class: cytotoxic; 900 tested, 8% active;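 note: compound exposure lasted 16 hours before reading; % is set by controls: 0 for no effect and ±100 for the full control effect; nearly all actives have a fitted effect of over 55% in size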
# Starred values were filed as active, the others as inactive; ? = inconclusive; . = not tested or not shown; [ ] = remark or other dose. Sampled rows, rich in hits. Any-hit rate of the full collection: about 9.2%. Calls come from the whole dose curve; as a rule, active = well fitted curve in the direction sought with a large enough effect; inconclusive = small, poorly fitted or top-dose-only effect, or another doubt; inactive = no such curve, though single readings can be large; an effect the other way counts as inactive or inconclusive. Potency is the fitted concentration of half-maximal effect.
SMILES,FLuc modulator,ELG1 genotox,Rab9 promoter act,NPC1 prom act,ELG1 DNA repair,SMN2 splice up,ELG1 Luc conf,ELG1 MMS Luc,ELG1 5-FU,ELG1 MMS viab,ELG1 unstim viab
CCOC(=O)c1cccc(NC(=O)c2cccnc2)c1,-5.1%,-3.6%,0.3%,10.1%,10.8%,-8.3%,.,.,.,.,.
CCOC(=O)c1nc(Nc2ccc(C(C)=O)cc2)c2ccccc2n1,-18.8%,-8.6%,0.5%,0.0%,1.64µM*,-3.0%,2.81µM*,?,?,6.8%,-11.7%
CSc1ncc(C(=O)N2CCN(c3cccc(Cl)c3)CC2)c(C)n1,-7.5%,.,.,.,.,.,.,.,.,.,.
COc1cc(-c2cc(C(=O)Nc3ccc(S(=O)(=O)NCc4ccco4)cc3)c3ccccc3n2)cc(OC)c1OC,2.4%,-5.9%,-5.6%,-5.1%,2.59µM*,.,1.99µM*,3.97µM*,?,-2.4%,-17.9%
COc1ccccc1OCCNC(=O)CNC(=O)c1ccc(Cl)c(Cl)c1,-0.4%,-5.2%,-1.8%,0.3%,7.9%,.,.,.,.,.,.
COc1ccc2ccccc2c1/C=N/NC(=S)Nc1cc(S(=O)(=O)N2CCOCC2)ccc1N1CCOCC1,-12.7%,0.7%,-12.2%,-1.5%,1.64µM*,-6.9%,?,10.6%,?,?,13.5%
CCn1ccnc1CN1CCc2c([nH]c3ccccc23)C1C(C)(C)C (stereo not given),3.6%,-9.6%,-2.7%,-2.7%,-14.3%,.,.,.,.,.,.
COc1cc(-c2noc(-c3cccc(Cl)c3)n2)cc(OC)c1OC,-4.9%,-6.0%,5.6%,2.4%,12.9%,-11.6%,.,.,.,.,.
CCOc1ccc2oc(C(=O)Nc3nccs3)c(C)c2c1,.,2.59µM*,.,.,?,.,.,.,.,.,-8.2%
Cn1c(=O)c2c(nc(CN3CCc4ccccc4C3)n2Cc2ccccc2F)n(C)c1=O,2.4%,-11.3%,-7.9%,-0.3%,?,-45.0%,8.88µM*,-27.8%,?,8.6%,-15.0%
CCN1CCN(CCCNC(=O)CN2C(=O)c3cccnc3Oc3ccc(Cl)cc32)CC1,0.2%,2.2%,-4.0%,-3.2%,3.7%,.,.,.,.,.,.
O=C(Nc1ccc2c(c1)OCO2)c1ccc([N+](=O)[O-])cc1[N+](=O)[O-],?,1.2%,?,25.8%,?,.,.,.,.,.,.
COc1ccc(C(=O)N2CCc3cc(OC)c(OC)cc3C2c2ccc(OC)c(OC)c2)cc1OC (stereo not given),-2.9%,3.5%,-1.0%,0.6%,3.66µM*,.,?,15.4%,?,-12.8%,-19.0%
COc1ccccc1CC(=O)Nc1ccc2c(c1)CCC2,?,4.4%,1.4%,-4.0%,?,-8.9%,.,.,.,.,.
Cc1ccnc2nc(C(=O)Nc3ccc(S(=O)(=O)N4CCCC4)cc3)nn12,4.4%,-1.1%,10.1%,1.2%,?,.,.,.,.,.,.
COc1cc(-c2cc(C(=O)Nc3cc(S(=O)(=O)N4CCOCC4)ccc3C)c3ccccc3n2)cc(OC)c1OC,0.9%,-9.3%,-2.7%,-3.4%,3.66µM*,.,4.99µM*,?,?,-4.1%,?
O=C(Nc1ccccc1)c1nc[nH]c1C(=O)NCCCNC(=O)c1[nH]cnc1C(=O)Nc1ccccc1,.,-5.7%,.,.,2.91µM*,.,3.97µM*,11.2µM*,?,-0.7%,-11.2%
COC(=O)c1ccccc1NC(=O)CSCC(=O)Nc1ccccc1,3.9%,-0.8%,-1.6%,-2.3%,-3.3%,-13.4%,.,.,.,.,.
CC(C)(C)OC(=O)NCc1ccc(NC(=O)c2nc[nH]c2C(=O)NCCNC(=O)c2[nH]cnc2C(=O)Nc2ccc(CNC(=O)OC(C)(C)C)cc2)cc1,.,-2.3%,.,.,1.3µM*,.,1.12µM*,3.53µM*,8.1%,?,?
CN(CC1CCCO1)S(=O)(=O)c1ccc(C(=O)Nc2nc3cc4c(cc3s2)OCO4)cc1 (stereo not given),-5.4%,-1.4%,-44.2%,-36.9%,2.59µM*,.,4.45µM*,1.12µM*,-17.3%,1.12µM*,?
CC(C)(C)OC(=O)NCCCCCNC(=O)c1nc[nH]c1C(=O)NCCCCCNC(=O)OC(C)(C)C,.,-12.1%,.,.,2.59µM*,.,6.28µM*,14.1µM*,?,28.1µM*,15.8µM*
CC(C)(C)OC(=O)NCCCCCNC(=O)c1ncn(Cc2ccccc2)c1C(=O)NCCCCCNC(=O)OC(C)(C)C,.,-5.3%,.,.,4.11µM*,.,7.05µM*,-11.7%,?,?,-7.5%
O=C(c1nc2nc(-c3ccccc3)cc(C(F)(F)F)n2n1)N1CCCCC1,-0.8%[2.3 µM],-6.4%,4.7%,-1.1%,3.26µM*,-28.2%,-7.6%,17.7%,0.9%,-4.6%,-1.1%
CC(C)(C)OC(=O)NCCCCCNC(=O)c1nc[nH]c1C(=O)NCC(=O)OCc1ccccc1,.,-5.8%,.,.,2.59µM*,.,7.91µM*,11.2µM*,-17.6%,22.3µM*,17.7µM*
